APP transl inh = APP translation inhibition. inhibition, % at 2 µM. SH-SY5Y APP 5'UTR-luciferase reporter, luminescence. 190,000 compounds, 0.82% hits;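 active means inhibition above a set limit, derived from the sample mean plus 3 SD, cut at about 45% in these data; inconclusive means one replicate passes the limit while the other fails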
IEC-6 tox = kills IEC-6 intestinal cells in KLF5 counter-screen | IEC-6 cytotoxicity, luminescence viability | AID 1825 | 290,000 compounds, 0.78% hits | inhibition, % at 5 µM;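 further: 0% = plate median of test compound wells and 100% = cytotoxic reference compound wells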
BaF3 parental = reduces parental Ba/F3 cell viability, JAK2V617F counter-screen; CellTiter-Glo ATP luminescence; inhibition, % at 5.6 µM; 220,000 compounds, 1.1% hits;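 active means inhibition above a per-campaign cutoff, the mean inhibition of all tested compounds plus 3 SD, cut at about 27% in these data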;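 further: 0% = DMSO wells and 100% = JAK Inhibitor I control wells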
aSyn UTR inh = 5' untranslated region of α-synuclein, MLPCN primary screen. inhibition, % (tested at 7.5 µM). 300,000 compounds, 0.82% hits. alpha-synuclein 5'UTR reporter, inhibitor activity. AID 1813; in the data active means inhibition above about 60%; inconclusive means no clear call, values can overlap the other calls;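 further: H4 neuroglioblastoma cells stably carrying SNCA 5'UTR luciferase fusion; 0% = DMSO wells and 100% = positive control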
Ba/F3 V617F tox = lowers viability of Ba/F3 cells expressing EpoR and JAK2V617F | ATP luminescence | inhibition, % at 5.6 µM | 220,000 compounds, 1.1% hits;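 active means inhibition above the campaign mean plus 3 SD over all tested compounds, cut at about 24% in these data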;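 further: cytokine-independent growth of Ba/F3 cells driven by EpoR plus mutant JAK2; 0% = DMSO-treated cells and 100% = JAK inhibitor I control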
KLF5 inhibitor = inhibitors of KLF5 expression; DLD-1 KLF5 promoter-luciferase reporter, luminescence; inhibition, % at 5 µM; 290,000 compounds, 0.23% hits; AID 1700;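 active means inhibition above a per-plate limit of that plate's mean compound inhibition plus 3 SD, cut at about 60% in these data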;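 further: 0% = DMSO wells and 100% = LY294002 at 200 µM; higher means less KLF5 promoter-driven luciferase light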
IEC-6 tox confirm = IEC-6 cytotoxicity, confirmation assay; shares compounds with IEC-6 tox; IEC-6 rat intestinal epithelial viability, luminescence; inhibition, % at 5 µM; 1,900 compounds, 63% hits; AID 1907;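 further: 0% = vehicle and 100% = reference cytotoxic drug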
* hit, by the source's call; i = inactive; ? = inconclusive; / = not tested or not shown. In the library only some 2.2% were active in any assay of this set; here they are far more common. Unless noted, no stated cut-off is given here; in the data, active means inhibition above about 22%; inactive means the rest.

SMILES	APP transl inh	IEC-6 tox	BaF3 parental	aSyn UTR inh	Ba/F3 V617F tox	KLF5 inhibitor	IEC-6 tox confirm
CCOc1ccccc1NC(=O)c1nc(S(=O)(=O)Cc2ccccc2)ncc1Cl	/	99*	/	51	/	34	11
C/C(Cl)=C\Cn1c(O)c(N=NC(N)=S)c2ccccc21	11	-7	6	46	5	20	/
O=C(Oc1ccccc1-c1nnco1)c1ccc(Cl)cc1	-5	33*	5	13	4	-9	-6
CC(C)CC(=O)N(c1nnc(-c2cccnc2)s1)C1CCCC1	/	5	/	0	/	-25	/
C/C(=N\NC(=O)c1ccc(C)cc1)c1c(C)[nH]n(-c2ccccc2)c1=O	/	44*	/	67*	/	-28	25*
Brc1ccc2c(c1)CN1CCCC1=N2	/	34*	/	23	/	-7	12
O=C(N/N=C/c1ccc2c(c1)OCO2)c1cccc2ccccc12	/	28*	/	-109	/	24	25*
COc1ccc(OCC(=O)Nc2ccccc2N2CCCCC2)cc1	/	70*	/	21	/	56	42*
CC(C)CN(C(=O)COC(=O)CSc1ccc([N+](=O)[O-])cc1)C1CCS(=O)(=O)C1 (stereo not drawn)	/	/	/	5	/	/	/
CC(=O)/C=C/c1ccccc1O	-4	6	2	-25	2	-14	/
COc1ccc(NC(=O)C(NC(=O)c2ccccc2)C(C)C)cc1 (stereo not drawn)	13	-5	7	-22	-1	-18	/
COc1cccc(C(=O)N2N=C(c3ccccn3)CC2(O)C(F)(F)F)c1 (stereo not drawn)	/	24*	-1	61	-1	-16	12
CCc1ccc(S(=O)(=O)Nc2cc3c(cc2C)n(C)c(=O)n3C)cc1	/	48*	/	-92	/	40	40*
CCC(=O)c1ccc(OCC(=O)Nc2nc(-c3cccnc3)cs2)cc1	/	/	/	-17	/	/	/
c1csc(-c2nc3c4ccccc4c4ccccc4c3[nH]2)c1	7	24*	10	-73	8	-14	23*
COc1ccc(NC(=O)N2CCN(c3cccc(C(F)(F)F)c3)CC2)cc1	23	24*	8	12	3	-27	3
Cc1ccc(-c2nc3ncccc3o2)cc1NC(=O)c1ccc([N+](=O)[O-])o1	/	98*	/	i	/	-7	20
O=C(Nc1cccc2ncccc12)c1ccc([N+](=O)[O-])o1	/	98*	/	-169	/	-2	24*
COc1ccc(C2c3cc(OC)c(OC)cc3CCN2S(C)(=O)=O)cc1OC (stereo not drawn)	15	36*	58*	22	75*	2	10
O=C(NC1CCCCC1)C(c1ccccn1)N(C(=O)c1csnn1)c1ccccc1 (stereo not drawn)	/	-2	/	-13	/	-26	/
CCOc1ccc(C2=Nn3c(nnc3-c3ccco3)SC2)cc1	9	8	0	23	-1	-61	/
O=C(N/N=C/c1cccs1)c1ccc2ccccc2c1	/	29*	/	-240	/	-55	12
Cc1noc(/C=C/N(C)C)c1S(=O)(=O)N1CCCC(C(=O)NCCC2=CCCCC2)C1 (stereo not drawn)	11	7	5	-18	-3	-21	-9
COC(=O)CC1COc2ccccc2N1S(=O)(=O)c1ccc(OC)cc1 (stereo not drawn)	/	31*	/	-23	/	32	0
Cc1ccccc1NS(=O)(=O)c1ccc(N2CCCC2=O)cc1	74*	55*	72*	49	85*	55	44*
SMILES	APP transl inh	IEC-6 tox	BaF3 parental	aSyn UTR inh	Ba/F3 V617F tox	KLF5 inhibitor	IEC-6 tox confirm
CCOC(=O)C1(CCc2ccccc2)CCN(C(=O)c2ccoc2)CC1	-1	-2	3	-25	6	-12	/
CCn1c(=O)cc(OCC(=O)N2CCN(c3ccc(F)cc3)CC2)c2ccccc21	5	9	4	-1	0	-31	/
Cc1[nH]nc(Nc2ccc(C(C)C)cc2)c1[N+](=O)[O-]	/	40*	-2	-151	-1	-172	23*
CCC1CCCCN1CCCNC(=O)C1CC(=O)N(CCc2ccccc2)C1 (stereo not drawn)	/	0	/	1	/	5	/
O=C(CCN1C(=O)[C@@H]2Cc3ccccc3CN2C1=O)Nc1cccc(F)c1	/	2	/	-1	/	-10	/
Fc1ccccc1CSCc1nc2ccccc2[nH]1	-18	-9	12	-133	2	-99	/
Cc1cc(N)n2ncc(-c3ccc(F)cc3)c2n1	-84	10	1	-104	-5	-115	/
CCc1cc(C(=O)N2CCCC(C(=O)c3ccc(Oc4ccccc4)cc3)C2)n(C)n1 (stereo not drawn)	/	-1	/	-7	/	-24	/
O=C(NCc1cccnc1)c1ccc(NC(=O)c2ccc(Br)cc2)cc1	/	89*	/	17	/	-29	43*
Cc1cc(C)c(-c2cc(NC(=O)CSc3n[nH]c(N)n3)n(-c3ccccc3)n2)cc1C	8	3	3	11	1	-10	/
CC(NC(=O)c1ccc([N+](=O)[O-])o1)C12CC3CC(CC(C3)C1)C2 (stereo not drawn)	/	60*	/	-168	/	-7	5
COC(=O)[C@H](Cc1ccccc1)NC(=O)N(C)Cc1ccccc1	/	-2	-5	-31	-3	-24	/
Cc1cc2nsnc2c(S(=O)(=O)NCC(=O)O)c1C	-5	-2	3	-6	0	-32	/
O=C(Nc1ccccc1)Nc1ccc(-n2ccc(C(F)(F)F)n2)cc1	/	22*	63*	-277	58*	-138	23*
Oc1c(C(Nc2ccccn2)c2ccccn2)ccc2cccnc12 (stereo not drawn)	26	-6	6	54	3	15	/
O=C(CCc1ccccc1)Nc1ccncc1	-20	-2	-4	-11	-3	-15	/
Cc1cc2nc(C3CCN(Cc4nnnn4Cc4cccs4)CC3)[nH]c2cc1C	4	46*	7	63*	2	-11	34*
COc1ccc(-c2oc3cccnc3c2C#CCO)cc1	/	29*	/	11	/	-17	16
CC(C)OC(=O)Nc1ccc2c(c1)N(C(=O)N1CCN(C)CC1)c1ccccc1CC2	/	35*	29*	-62	25*	-55	21
Cc1ccccc1OCC(O)CNC1CCC(NCC(O)COc2ccccc2C)CC1 (stereo not drawn)	/	101*	/	99*	/	-34	101*
O=C(CCc1ccccc1)Nc1ccc(Cl)cn1	75*	68*	51*	-314	67*	20	40*
Cc1ccc(-c2nc3cc(N)ccc3o2)cc1	-45	6	6	-7	-2	-118	/
CC1CC(=O)N(CC(=O)Nc2cccc(F)c2)c2ccccc2S1(=O)=O (stereo not drawn)	/	-1	/	-7	/	-19	/
COC(=O)c1cc(S(=O)(=O)N2CCCCCC2)cn1C	/	1	/	15	/	-21	/
O=C(Nc1ccc(-c2ccc3nncn3n2)cc1)C1CCCC1	-4	-2	-1	-36	-4	-15	/
CCNc1oc(/C=C/c2ccc(OCC)cc2)nc1C#N	/	52*	/	-188	/	-17	36*

Compound activity (PubChem BioAssay)
